In all, about 5,500 compounds went through this assay and about 2,000 (36%) were called active. Another 18% or so got no clear call; they are omitted. Cut-off read from the data, not from the text of the source: active = normalized growth mostly below about 0.91 (no sharp cut-off); inconclusive = no clear call, values can overlap the other calls; inactive = mostly above about 0.92. The list shows a part of the results.
Assay: chemical genetic growth profiling, strain panel (AID 1159580);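 note: tested at 20 µM; growth read once vehicle control cultures reached saturation at 30 °C; 1 = growth at the plate median or of vehicle wells; lower values mean less growth of the strain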
Details: S. cerevisiae deletion strains, growth OD

Measured: normalized growth

C=C(C)[C@H]1CN[C@H](C(=O)O)[C@H]1CC(=O)O
inactive: locus YAL040C, strain CLN3, active compounds read low 1.02 | locus YCL061C, strain MRC1 (second series), active compounds read low 1 | locus YDR363W, strain ESC2, active compounds read low 1.03 | locus YER002W, strain NOP16, active compounds read low 1.01 | locus YMR307W, strain GAS1, active compounds read low 1 | locus YNL128W, strain TEP1, active compounds read low 1 | locus YNL175C, strain NOP13, active compounds read low 1.02 | locus YNL197C, strain WHI3, active compounds read low 1.02 | locus YNL224C, strain SQS1, active compounds read low 1 | locus YOR083W, strain WHI5 (second series), active compounds read low 1.03

Reference: PubChem BioAssay AID1159580 (chemical genetic matrix, 2015)
